The target of test [1] is Rap guanine nucleotide exchange factor 3 (Homo sapiens) (UniProt O95398). The test can be described thus: Confirmatory qHTS for agonist of cAMP-regulated guanine nucleotide exchange factor 3 (EPAC1) (AID 1645881).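 Further: EPAC1 catalysed release of BODIPY-GDP from Rap1B seen as fluorescence loss; 100% = effect of cAMP agonist control; nearly all actives have a fitted effect of over 75% in size.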
Test [2] deals with Rap guanine nucleotide exchange factor 4 (Homo sapiens) (UniProt Q8WZA2). The test can be described thus: Confirmatory qHTS for agonist of cAMP-regulated guanine nucleotide exchange factor 4 (EPAC2) (AID 1645884).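 Further: nucleotide exchange releases bodipy-GDP from Rap1 and this lowers its fluorescence; on the % scale 0 is the no-effect control and ±100 the full control effect; nearly all actives have a fitted effect of over 65% in size.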
Sequence of Rap guanine nucleotide exchange factor 4 (Homo sapiens) (Q8WZA2 whole entry, looked up): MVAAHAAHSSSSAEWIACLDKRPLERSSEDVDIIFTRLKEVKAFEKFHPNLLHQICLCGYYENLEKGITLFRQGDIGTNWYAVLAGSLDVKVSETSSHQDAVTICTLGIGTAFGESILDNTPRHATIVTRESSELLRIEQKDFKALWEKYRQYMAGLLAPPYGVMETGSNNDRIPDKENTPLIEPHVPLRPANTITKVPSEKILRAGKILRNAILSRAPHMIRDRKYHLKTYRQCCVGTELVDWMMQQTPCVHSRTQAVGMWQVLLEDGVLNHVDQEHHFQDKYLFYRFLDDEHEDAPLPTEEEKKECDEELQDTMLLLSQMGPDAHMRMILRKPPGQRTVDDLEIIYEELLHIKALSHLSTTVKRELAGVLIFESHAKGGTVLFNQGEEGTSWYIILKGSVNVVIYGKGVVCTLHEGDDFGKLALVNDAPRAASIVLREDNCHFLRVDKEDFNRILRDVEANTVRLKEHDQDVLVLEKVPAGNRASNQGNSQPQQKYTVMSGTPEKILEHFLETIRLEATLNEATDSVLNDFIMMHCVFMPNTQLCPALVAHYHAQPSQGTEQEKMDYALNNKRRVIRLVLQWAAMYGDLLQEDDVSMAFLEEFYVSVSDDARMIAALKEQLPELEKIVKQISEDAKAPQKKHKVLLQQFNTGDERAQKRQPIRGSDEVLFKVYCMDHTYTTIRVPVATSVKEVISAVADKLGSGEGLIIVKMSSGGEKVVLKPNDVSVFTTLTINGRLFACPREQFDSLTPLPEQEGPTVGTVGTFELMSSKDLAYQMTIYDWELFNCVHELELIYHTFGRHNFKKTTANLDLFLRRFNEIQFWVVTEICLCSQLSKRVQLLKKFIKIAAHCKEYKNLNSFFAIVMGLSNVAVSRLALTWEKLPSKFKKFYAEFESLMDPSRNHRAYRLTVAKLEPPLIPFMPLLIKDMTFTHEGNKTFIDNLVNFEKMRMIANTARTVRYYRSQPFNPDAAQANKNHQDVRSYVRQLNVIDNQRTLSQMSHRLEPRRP
Test [3] shares this target. The test can be described thus: Confirmatory qHTS for antagonist of cAMP-regulated guanine nucleotide exchange factor 4 (EPAC2) (AID 1645885). Further: nearly all actives have a fitted effect of over 25% in size. Further: potency means the concentration at half of the fitted maximal effect. On activity change, negative = inhibition: on the % scale 0 is the no-effect control and ±100 the full control effect.
Test [4] addresses Rap guanine nucleotide exchange factor 3 (Homo sapiens) (UniProt O95398). The test can be described thus: Counterscreen qHTS for antagonist of cAMP-regulated guanine nucleotide exchange factor 3 (EPAC1) (AID 1645888).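 Further: fluorescence loss as bound BODIPY-GDP is released from Rap1B; % of control where 0% means no effect.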 Summed up: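 Rap1B-BODIPY-GDP 250 nM + GDP 50 uM; cpds 7-pt, final 9.74 nM–152 uM (activator mode) or from 7.32 nM upwards (inhibitor mode); RT; FI 480/540 nm at 5 and 30 min, then ± cAMP, reread.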

Structures are written as SMILES. Results filed as inconclusive are left out. Values without a mark were called inactive. Calls of active or inactive are those of the source. The call rests on the fitted dose curve; in most records, active means well fitted curve in the direction sought with a large enough effect; inconclusive means small, poorly fitted or top-dose-only effect, or another doubt; inactive means no such curve, though single readings can be large; an effect the other way counts as inactive or inconclusive.

The record followed here is PubChem BioAssay (NCATS).

Sequence of Rap guanine nucleotide exchange factor 3 (Homo sapiens) (O95398 whole entry, looked up): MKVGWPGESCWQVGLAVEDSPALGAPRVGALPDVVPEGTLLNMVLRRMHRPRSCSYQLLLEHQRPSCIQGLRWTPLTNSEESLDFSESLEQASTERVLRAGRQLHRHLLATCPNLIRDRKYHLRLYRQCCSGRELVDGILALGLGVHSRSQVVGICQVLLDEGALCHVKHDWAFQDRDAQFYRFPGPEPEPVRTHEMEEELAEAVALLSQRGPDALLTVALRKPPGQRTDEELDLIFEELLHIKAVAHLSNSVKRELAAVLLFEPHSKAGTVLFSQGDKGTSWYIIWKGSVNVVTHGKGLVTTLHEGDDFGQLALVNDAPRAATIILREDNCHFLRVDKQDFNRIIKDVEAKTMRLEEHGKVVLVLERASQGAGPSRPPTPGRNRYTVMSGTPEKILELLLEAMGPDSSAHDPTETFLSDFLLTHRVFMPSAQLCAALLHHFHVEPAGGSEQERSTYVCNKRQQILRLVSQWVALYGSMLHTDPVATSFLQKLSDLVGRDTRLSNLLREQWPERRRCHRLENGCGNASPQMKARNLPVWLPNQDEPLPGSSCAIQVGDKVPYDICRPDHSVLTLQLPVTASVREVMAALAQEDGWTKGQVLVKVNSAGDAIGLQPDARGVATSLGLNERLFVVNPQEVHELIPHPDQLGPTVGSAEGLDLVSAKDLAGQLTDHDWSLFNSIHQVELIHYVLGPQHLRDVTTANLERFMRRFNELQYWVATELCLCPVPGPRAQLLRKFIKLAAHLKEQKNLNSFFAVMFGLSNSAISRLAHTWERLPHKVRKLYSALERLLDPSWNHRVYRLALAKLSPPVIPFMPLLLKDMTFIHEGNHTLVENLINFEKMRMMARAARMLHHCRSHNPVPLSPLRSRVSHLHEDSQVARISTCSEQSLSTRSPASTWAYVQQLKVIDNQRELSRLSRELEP

Turning to `O=C1NC[C@@H](Cc2cccc3ccccc23)N(CCc2cc(C(F)(F)F)cc(C(F)(F)F)c2)C1=O`, the Potency entry in test [1], in test [2] and in test [3] was “inactive” each time.

Consider `CCOc1cccc(CNc2ccc(O)cc2)c1OCc1ccc(Cl)cc1Cl`, for which the Potency entry in test [1], in test [2] and in test [3] was “inactive” in each case.

In the case of `COc1cc(CNc2ccc(O)cc2)cc(Br)c1OCc1ccccc1F`, the Potency result in test [1] and in test [3] was “inactive” throughout. The activation in test [2] was 0.373% [at 17.1 µM, percent relative to cAMP agonist control].

Turning to `Cc1ccc(C(NC(=O)C2CCN(Cc3ccc(Cl)c(Cl)c3)CC2)c2ccccn2)cc1` (configuration not stated), the Potency result in test [1], in test [2], in test [3] and in test [4] was “inactive” in each case.

For the compound `O=C(c1[nH]c(C(F)(F)F)nc1-c1ccccc1)N1CCC(C(O)(c2ccccc2)c2ccccc2)CC1`, the Potency result in test [1], in test [2] and in test [3] was “inactive” each time.

Turning to `CCOc1cccc(CNc2ccc(O)cc2)c1OCc1ccc(Cl)cc1`, the Potency result in test [1], in test [2], in test [3] and in test [4] was “inactive” in each case.

Take `CCOC(=O)c1ccc(NC(=O)CC2Nc3cccc4cccc(c34)NC2=O)cc1` (configuration not stated): the Potency result in test [1], in test [2], in test [3] and in test [4] was “inactive” in each case.

In the case of `O=C(Nc1c(-c2ccc3c(c2)OCO3)[nH][nH]c1=O)c1ccccc1`, the Potency entry in test [1], in test [2], in test [3] and in test [4] was “inactive” throughout.

In the case of `ON=C(c1ccccc1)c1ccc2c3c(cccc13)CC2`, the Potency result in test [1], in test [2], in test [3] and in test [4] was “inactive” throughout.

In the case of `CN(C)c1ccc(C(=O)Nc2sc(Nc3ccccc3)nc2C(N)=O)cc1`, the Potency result in test [1], in test [2] and in test [3] was “inactive” throughout.

On to `CN(c1ccccc1)c1ccc(/C=C(/CCC(=O)O)c2nc3ccccc3s2)cc1[N+](=O)[O-]`, for which the Potency entry in test [1], in test [2], in test [3] and in test [4] was “inactive” in each case.

As to `CCc1cc(-c2n[nH]c(C)c2-c2ccccc2Cl)c(O)cc1OC`, the Potency entry in test [1], in test [2] and in test [3] was “inactive” each time.

As for `COc1ccccc1N1CSC2=C(C#N)C(c3ccc(SC)cc3)CC(=O)N2C1` (configuration not stated), the Potency entry in test [1] and in test [3] was “inactive” each time. In test [2], the activation is 7.57% [at 17.1 µM, percent relative to cAMP agonist control]. Further, the activity change, negative = inhibition in test [4] was -2.77% [at 30.8 µM].

Turning to `CCc1nc2ccc(C(=O)Nc3ccc(OC)c(OC)c3)cn2c1N(C)CCC(C)C`, the Potency entry in test [1] and in test [3] was “inactive” in each case. For the same compound, the activation in test [2] is 6.16% [at 17.1 µM, percent relative to cAMP agonist control].

Turning to `CCCc1ccc2oc(C(=O)NCCc3nc(C(=O)OCC)cs3)c(C)c2c1`, the Potency result in test [1] and in test [3] was “inactive” each time. In addition, in test [2], the activation is -3.74% [at 17.1 µM, percent relative to cAMP agonist control]. Besides, the activity change, negative = inhibition in test [4] was -14.7% [at 30.8 µM].

In the case of `O=C(N/N=C/c1c(O)ccc2ccccc12)c1[nH]ncc1Br`, the Potency result in test [1], in test [2], in test [3] and in test [4] was “inactive” each time.

Take `Cc1ccc2[nH]cc(C(c3ccccc3)c3ccc(Cl)s3)c2c1` (configuration not stated): the Potency entry in test [1], in test [2], in test [3] and in test [4] was “inactive” throughout.

`COc1ccc(Cl)cc1NC(=O)CN(C)C(=O)c1cc(-c2ccncc2)nc2ccccc12`: the Potency result in test [1], in test [2], in test [3] and in test [4] was “inactive” in each case.

Turning to `COc1ccc(SC[C@H](C)CN2CC[C@H](C(C)(C)C)CCC2=O)cc1`, the Potency result in test [1] and in test [2] was “inactive” each time. Also, the Potency in test [3] was 35 µM (active).

On to `O=C1C(=O)c2cccnc2-c2ncccc21`, for which the Potency result in test [1], in test [2], in test [3] and in test [4] was “inactive” each time.

In the case of `CCCCc1ccc(NS(=O)(=O)c2cc3c4c(c2)CC(=O)N4CCC3)cc1`, the Potency entry in test [1], in test [2], in test [3] and in test [4] was “inactive” in each case.

Regarding `Cc1cc(N2CCOCC2)ccc1/C=C1/SC(=O)NC1=O`, the Potency result in test [1], in test [2], in test [3] and in test [4] was “inactive” each time.

As to `O=C(Nc1cc(Cl)cc(Cl)c1)c1ccc(F)c(S(=O)(=O)NC2CCCC2)c1`, the Potency entry in test [1] and in test [2] was “inactive” each time. In test [3], the outcome is “inactive [at 12.7 µM]”.

As to `OC(CSc1ccccc1)CN1CCN(c2cccc(Cl)c2)CC1` (configuration not stated), the Potency result in test [1] and in test [3] was “inactive” in each case. Also, the activation in test [2] was 5.38% [at 17.1 µM, percent relative to cAMP agonist control]. The activity change, negative = inhibition in test [4] is 12.2% [at 30.8 µM].

As to `O=C1Cc2ccccc2C(=O)N1`, the Potency entry in test [1], in test [2], in test [3] and in test [4] was “inactive” in each case.

On to `CCc1ccc(OCC2c3cc(OC)c(OC)cc3CCN2C(C)=O)cc1` (configuration not stated), for which the Potency entry in test [1], in test [2] and in test [4] was “inactive” throughout. The Potency in test [3] was 42.6 µM (active).

Consider `Cc1cccc(NC(=O)CN2C(=O)S/C(=C\c3cccn3-c3cccc(C(=O)O)c3)C2=O)c1`, for which the Potency entry in test [1], in test [2], in test [3] and in test [4] was “inactive” each time.

Take `NC(=O)c1c(NC(=O)CSc2nnc(-c3ccco3)n2N)sc2c1CCCC2`: the Potency entry in test [1], in test [2] and in test [3] was “inactive” throughout.
